What all share (assay): growth (OD600 after 10 h); higher = more growth (less inhibition)
In assay [1] the test system is E. coli TESEC Alr+ wild-type control. Conditions: compound 0.1 mM; raw OD600 reference: median of DMSO wells 0.241, cell-free background 0.041. The procedure:
(§1)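 TESEC Mtb Alr E. coli, or the Alr+ wild-type control, in 384-well plates with Prestwick library compounds at 0.1 mM and 1% DMSO, across arabinose induction levels of 1E3 to 1E7 nM. Growth is read as OD600 after 10 h at 37 °C in triplicate biological replicates.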

In assay [2] the test system is E. coli TESEC Mtb Alr. Conditions: compound 0.1 mM. The procedure: as §1
In a further assay the test system is E. coli TESEC Mtb Asd. Conditions: compound 0.1 mM. The procedure: (§2)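 TESEC E. coli strains in which the native enzyme is deleted and replaced by arabinose-inducible Mtb Asd, DapB, CysH or TrpD, each grown in its selective medium. Strains were screened against the Prestwick library at 0.1 mM and 1% DMSO in 384-well format at low and high arabinose induction. Growth is read as OD600 after 10 h in triplicate.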

For another assay, the system named is E. coli TESEC Mtb DapB. The conditions noted are these: compound 0.1 mM. As for the experimental part:
as §2

For assay [3], the system named is E. coli TESEC Alr+ wild-type control. Conditions: compound 0.1 mM; raw OD600 reference: median of DMSO wells 0.49, cell-free background 0.052. As for the experimental part: (§3)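 TESEC Mtb Alr E. coli (ΔaraC ΔtolC ΔentC Δalr ΔdadX, arabinose-inducible Mtb Alr) or the Alr+ wild-type control strain, grown in defined M9-fructose medium without D-alanine in 96-well plates with Prestwick library compounds at 0.1 mM and 1% DMSO. Low Alr induction is 0.1 µM arabinose and high induction is 10 mM arabinose.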

Assay [4] relates to E. coli TESEC Mtb Alr. The conditions noted are these: compound 0.1 mM. As for the experimental part: as §3
This is another data set of the same source.

[5] abbreviates: arabinose 1000 nM, raw OD600 reference: median of DMSO wells 0.294, cell-free background 0.041.
Setting [6] is: arabinose 10000 nM, raw OD600 reference: median of DMSO wells 0.264, cell-free background 0.041.
Where [7] appears, read: arabinose 100000 nM, raw OD600 reference: median of DMSO wells 0.201, cell-free background 0.041.
Setting [8] is: arabinose 1000000 nM, raw OD600 reference: median of DMSO wells 0.193, cell-free background 0.041.
Where [9] appears, read: arabinose 10000000 nM, raw OD600 reference: median of DMSO wells 0.146, cell-free background 0.041.
[10] abbreviates: arabinose induction (level): High, raw OD600 reference: median of DMSO wells 0.331, cell-free background 0.041.
The mark [11] stands for this setting: arabinose induction (level): Low, raw OD600 reference: median of DMSO wells 0.417, cell-free background 0.041.
Setting [12] is: arabinose induction (level): High, raw OD600 reference: median of DMSO wells […], cell-free background 0.041.
[13] abbreviates: arabinose induction (level): Low, raw OD600 reference: median of DMSO wells 0.227, cell-free background 0.041.
[14] abbreviates: arabinose 100 nM, raw OD600 reference: median of DMSO wells 0.413, cell-free background 0.052.
Setting [15] is: arabinose 10000000 nM, raw OD600 reference: median of DMSO wells […], cell-free background 0.052.

± gives the standard deviation of the averaged measurements.

In the case of `CC(C)(CO)C(O)C(=O)NCCCO` (configuration not stated) [Panthenol (D)], the growth in assay [1] is 0.261 ± 0.0085; in the assay with E. coli TESEC Mtb Alr [2] (setting [5]) it was 0.296 ± 0.01; in the assay with E. coli TESEC Mtb Alr [2] (setting [6]), 0.261 ± 0.0092; with E. coli TESEC Mtb Alr [2] (setting [7]) it was 0.216 ± 0.053; in the assay with E. coli TESEC Mtb Alr [2] (setting [8]), 0.192 ± 0.0077; in the assay on E. coli TESEC Mtb Alr [2] (setting [9]), 0.147 ± 0.0069. Also, the growth with E. coli TESEC Mtb Asd (setting [10]) came out at 0.357 ± 0.034; with E. coli TESEC Mtb Asd (setting [11]) it was 0.409 ± 0.043; in the assay on E. coli TESEC Mtb DapB (setting [12]) it was 0.185 ± 0.0037; in the assay on E. coli TESEC Mtb DapB (setting [13]) it was 0.219 ± 0.024; in assay [3], 0.5 ± 0.047; in the assay with E. coli TESEC Mtb Alr [4] (setting [14]), 0.406 ± 0.011. For the same compound, the growth in the assay with E. coli TESEC Mtb Alr [4] (setting [15]) was 0.287 ± 0.13.
On to `Nc1nc2n[nH]nc2c(=O)[nH]1` [Azaguanine-8], for which the growth was 0.21 ± 0.0092 in assay [1]; 0.241 ± 0.0083 in the assay on E. coli TESEC Mtb Alr [2] (setting [5]); 0.194 ± 0.0047 in the assay with E. coli TESEC Mtb Alr [2] (setting [6]); 0.239 ± 0.0079 with E. coli TESEC Mtb Alr [2] (setting [7]); 0.143 ± 0.0028 in the assay with E. coli TESEC Mtb Alr [2] (setting [8]); 0.132 ± 0.009 in the assay on E. coli TESEC Mtb Alr [2] (setting [9]). Further, the growth is 0.397 ± 0.01 in the assay with E. coli TESEC Mtb Asd (setting [10]); 0.42 ± 0.044 with E. coli TESEC Mtb Asd (setting [11]); 0.235 ± 0.032 in the assay with E. coli TESEC Mtb DapB (setting [12]); 0.26 ± 0.084 with E. coli TESEC Mtb DapB (setting [13]); 0.3656 ± 0.0032 in assay [3]; 0.409 ± 0.026 in the assay with E. coli TESEC Mtb Alr [4] (setting [14]). Also, the growth in the assay with E. coli TESEC Mtb Alr [4] (setting [15]) came to 0.245 ± 0.16.
With `Nc1ccc(S(=O)(=O)Nc2ccc(Cl)nn2)cc1` [Sulfachloropyridazine], the growth stood at 0.241 ± 0.0064 in assay [1]; 0.285 ± 0.029 with E. coli TESEC Mtb Alr [2] (setting [5]); 0.174 ± 0.0032 in the assay with E. coli TESEC Mtb Alr [2] (setting [6]); 0.231 ± 0.022 in the assay with E. coli TESEC Mtb Alr [2] (setting [7]); 0.0969 ± 0.0044 in the assay with E. coli TESEC Mtb Alr [2] (setting [8]); 0.165 ± 0.0072 with E. coli TESEC Mtb Alr [2] (setting [9]). Further, the growth in the assay with E. coli TESEC Mtb Asd (setting [10]) came out at 0.392 ± 0.14; with E. coli TESEC Mtb Asd (setting [11]) it was 0.412 ± 0.042; with E. coli TESEC Mtb DapB (setting [12]), 0.193 ± 0.013; in the assay on E. coli TESEC Mtb DapB (setting [13]), 0.236 ± 0.03; in assay [3], 0.425 ± 0.022; in the assay with E. coli TESEC Mtb Alr [4] (setting [14]), 0.421 ± 0.005. Besides, the growth with E. coli TESEC Mtb Alr [4] (setting [15]) came to 0.28 ± 0.029.
Take `Nc1ccc(C(=O)NCC(=O)O)cc1` [Aminohippuric acid]: the growth in assay [1] stood at 0.246 ± 0.011; in the assay on E. coli TESEC Mtb Alr [2] (setting [5]) it was 0.297 ± 0.018; in the assay on E. coli TESEC Mtb Alr [2] (setting [6]), 0.2604 ± 0.0024; with E. coli TESEC Mtb Alr [2] (setting [7]) it was 0.186 ± 0.022; in the assay with E. coli TESEC Mtb Alr [2] (setting [8]) it was 0.189 ± 0.006; in the assay on E. coli TESEC Mtb Alr [2] (setting [9]), 0.138 ± 0.0027. Besides, the growth in the assay on E. coli TESEC Mtb Asd (setting [10]) was determined as 0.372 ± 0.047; with E. coli TESEC Mtb Asd (setting [11]) it was 0.464 ± 0.01; in the assay on E. coli TESEC Mtb DapB (setting [12]) it was 0.208 ± 0.0093; with E. coli TESEC Mtb DapB (setting [13]), 0.234 ± 0.0072; in assay [3], 0.6256 ± 0.0055; in the assay with E. coli TESEC Mtb Alr [4] (setting [14]), 0.408 ± 0.015. This compound also displayed a growth in the assay on E. coli TESEC Mtb Alr [4] (setting [15]) of 0.3487 ± 0.0013.

The record behind these values is the supplement of paper PMC9262897, “Low-cost anti-mycobacterial drug discovery using engineered E. coli” (Nature Communications, 2022).
